Compound activity as filed in PubChem.
Shown are actives, neighbours in structure and some others; about 2.4% of the full set was active somewhere.
A549 viability = counter-screen for Nrf2 inhibitors: cytotoxicity in A549 cells; A549 ARE-Fluc cells, CellTiter-Fluor viability, 18-24 h; Potency, µM (top dose mostly 46 µM), actives largely listed as inhibitors; 0.16% of 390,000 active; AID 504648
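Cytotoxicity counterscreen: CellTiter-Fluor fluorescence was measured in A549 ARE_Fluc cells after 18-24 h of compound exposure in a concentration series. The subsequent BugLite luminescent read reports ARE-luciferase activity.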
Nrf2 ARE act = activators of Nrf2 (ARE) signaling; AID 624171; 0.31% of 410,000 active; AREc32 ARE-luciferase reporter (MCF7-derived line), luminescence, 24 h; Potency, µM (series often up to 46.1 µM), most hits filed as activators; note: nearly all actives have a fitted effect of over 65% in size
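ARE activation measured as luciferase luminescence (Steady-Glo, 30 min RT) in AREc32_Fluc cells after 24 hr compound exposure at 37 deg C, 5% CO2; cells seeded overnight at 1000/well in OPTI-MEM, 5% FBS.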
Epigenetic reg = regulators of epigenetic silencing causing reporter derepression in mouse cells | murine LDR cells, GFP reporter derepression, 30 h | Potency, µM (top dose mostly 53.9 µM), actives largely listed as activators | 0.2% of 280,000 active | AID 1865; note: nearly all actives have a fitted effect of over 60% in size
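Derepression of a silenced CMV-GFP reporter in murine LDR cells is scored by enumerating GFP-positive cells with a laser-scanning microplate cytometer after 30 hours of treatment at 37 C.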
PINK1 modulator = changes PINK1 expression; PINK1 immunofluorescence, high-content cytometry, 24 h; Potency, µM (series often up to 76.6 µM), usual class: activators; 0.2% of 410,000 active; active = well fitted activation curve with a large enough effect; inconclusive = small, poorly fitted or top-dose-only effect; cell line not stated here; note: nearly all actives have a fitted effect of over 65% in size
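Fluorescence from anti-PINK1 antibody, together with nuclear and cell stains, was scanned on a laser-scanning cytometer. Before staining, stable-line cells were incubated 24 hours with compounds at 5 concentrations; primary antibody 12 h at 10 degrees C.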
Nrf2 inh = Nrf2 pathway inhibition; Potency, µM (series often up to 46 µM), actives largely listed as inhibitors; 2.1% of 360,000 active; A549 ARE-Fluc reporter, luciferase luminescence, 18-24 h; AID 504444; note: nearly all actives have a fitted effect of over 60% in size
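Concentration-response testing used A549 ARE_Fluc cells at 5000 cells/well. Following an 18-24 h compound incubation, viability was read by fluorescence (Ex 405/Em 525) and luciferase output by luminescence.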
A number is an active result; - = inactive; ? = inconclusive; . = not tested or not shown; [ ] = another dose, or the depositor's remark. Unless noted, calls come from the whole dose curve; as a rule, active = well fitted curve in the direction sought with a large enough effect; inconclusive = small, poorly fitted or top-dose-only effect, or another doubt; inactive = no such curve, though single readings can be large; an effect the other way counts as inactive or inconclusive.

SMILES	A549 viability	Nrf2 ARE act	Epigenetic reg	PINK1 modulator	Nrf2 inh
Cc1c([S+](=O)([O-])N2CCN([S+](=O)([O-])c3c(F)cccc3F)CC2)sc2ccc(Cl)cc12	-	.	.	.	-
Cn1nnnc1SCc1nc2scc(-c3ccc(Cl)cc3)c2c(=O)[nH]1	-	-	?	40µM	?
COc1ccccc1C(=O)N1CCN(c2nc3cc(C)c(C)cc3cc2C#N)CC1	-	-	-	-	23.1µM
Cc1ccc(NS(=O)(=O)c2ccc3c(c2)CCC(C)(C)O3)cc1C	-	.	.	.	23µM
COc1ccc(CNC(=O)C[C@H]2C[C@H](C(=O)N3CCOCC3)[C@@]3(CCC4CCCC4)c4[nH]c5cc(-c6ccco6)ccc5c4CCN3C2=O)cc1OC	-	-	.	-	23µM
COC(=O)CC1C(=O)NCCN1C(=O)CN1Cc2ccccc2OC(c2ccccc2)C1 (stereo unspecified)	.	.	.	-	.
COC(=O)c1c(NC(=O)c2c(OC)cccc2OC)sc2c1C(C(=O)OC)CC2 (stereo unspecified)	?	-	.	-	13µM
CCOC(=O)N1CCN(C(=O)C2CCCN(S(=O)(=O)c3cc(C)ccc3OC)C2)CC1 (stereo unspecified)	-	-	-	-	?
N=c1c(C(=O)NCc2ccco2)cc2c(=O)n3ccccc3nc2n1Cc1ccccc1	-	-	-	-	.
Cc1cc2c(s1)c1cnn(Cc3c(F)ccc(Cl)c3F)c(=O)c1n2C	-	.	.	.	-
COC(=O)c1ccc(CNC(=O)c2ccc(S(=O)(=O)N(C)c3ccccc3OC)cc2)cc1	-	-	.	-	23µM
CN(CC(=O)Nc1ccccc1Cl)C(=O)c1cccc(S(=O)(=O)N2CCN(Cc3ccccc3)CC2)c1	-	-	.	-	15µM
NS(=O)(=O)c1cccc(NC(=O)Cn2cnc3ccccc3c2=O)c1	-[1.84 µM]	-	-	11µM	-
O=C(Nc1nnc(C2CC2)o1)c1ccc(S(=O)(=O)N2CCc3ccccc3C2)cc1	?	-	-	-	?
N#Cc1ccc(NC(=O)Nc2ccc(Oc3ccc(NC(=O)Nc4ccc(C#N)cc4)cc3)cc2)cc1	-	-	-	44.7µM	?
O=C(NCC1Cc2cccc(-c3cccnc3)c2O1)c1ccc2cc[nH]c2c1 (stereo unspecified)	.	.	.	-	.
Oc1ccc(/C=N/Nc2nc(N3CCCCCC3)nc(N3CCCCCC3)n2)c(O)c1	-	-	?	-	15µM
O=c1[nH]c(/C(Cl)=C/c2cc(Cl)ccc2O)nc2cc(Cl)ccc12	-	8.91µM	-	-	-
CCOC(=O)c1sc(NC(=O)c2ccc(S(=O)(=O)N3CCCCC3)cc2)nc1-c1ccccc1	-	-	-	-	23µM
COc1ccc(OC)c(CNC(=O)CCCn2ccc3cc(S(=O)(=O)N4CCCC4)ccc32)c1	?	-	-	-	15µM
COc1ccc(N2CCN(C(=O)CSc3nnnn3-c3ccc4c(c3)OCCO4)CC2)cc1	-	-	-	.	16µM
Cc1ccc(S(=O)(=O)N2C[C@@H]3[C@H]4CC[C@H](C4)[C@@H]3[C@@H](C)[C@H]2c2ccco2)cc1	-	-	.	-	20.6µM
CC(C)c1ccc(NC(=O)CCS(=O)(=O)c2ccc(Br)s2)cc1	-	-	-	-	26µM
CCOC(=O)c1cnc(-c2ccccc2)nc1Oc1ccc(OC)cc1	-	-	-	-	-
CC(=O)Oc1c(C)cc(Cl)cc1C(=O)Nc1ccc([N+](=O)[O-])cc1Cl	2.6µM	-	-	?	1.6µM
SMILES	A549 viability	Nrf2 ARE act	Epigenetic reg	PINK1 modulator	Nrf2 inh
COCCCNC(=S)N1CCN(c2nc(-c3ccc(F)cc3)cs2)CC1	-	-	.	-	15µM
O=[N+]([O-])c1ccc(NN=Cc2ccco2)nc1	?	0.89µM	.	-	?
N#Cc1ccc(NC(=O)Nc2cccc(C#N)c2)cc1	-	-	-	31.6µM	?
COc1ccccc1NC(CC(=O)c1ccccc1)C(=O)OCC(=O)c1ccc(Br)cc1 (stereo unspecified)	-	22µM	-	-	?
COc1cc(/C=C(\C#N)c2nc3ccc(C)cc3[nH]2)ccc1OCc1ccc(C)cc1	?	-	5.6µM	-	?
Cc1cc(/C=C2\NC(=S)N(C)C2=O)ccc1N1CCCC1	-	-	?	?	?
Fc1ccc2cc(-c3cccnc3)ncc2c1	-	-	.	-	?
COC(=O)c1ccc(-c2csc(NC(=O)c3ccc(S(=O)(=O)N4CCc5ccccc5C4)cc3)n2)cc1	-	-	-	-	-
O=C(Nc1nc(-c2ccco2)cs1)c1ccccc1	-	?	-	-	.
CCOc1ccc(-c2c(C(=O)N/N=C/c3ccc(C)s3)nnn2-c2nonc2N)cc1	-	-	.	-	23µM
Cc1nc(SCc2nc3ccc(C(F)(F)F)cc3[nH]2)c2oc3ccccc3c2n1	?	-	.	16µM	?
CCc1ccccc1NC(=O)CN1C(=O)COc2ccc(S(=O)(=O)N3CCCCCC3)cc21	-	-	?	-	-
O=C(c1cn(C2CCCN(Cc3cccc(Oc4ccccc4)c3)C2)nn1)N1CCCC1 (stereo unspecified)	.	.	.	-	.
COC(=O)[C@@H]1CCCN1C(=O)c1c(OC)cc(=O)n2c1CCN(Cc1ccc3c(c1)OCCO3)CC2	.	.	.	-	.
COc1cccc(NC(=O)C2CCN(S(=O)(=O)c3ccc4c(c3)CC(C)N4C(C)=O)CC2)c1 (stereo unspecified)	-	-	.	-	?
c1cc(-c2cc3cc4c(cc3cn2)OCO4)cs1	-	?	.	-	?
C/C(=N\NC(=O)c1nnn(-c2nonc2N)c1-c1ccccc1)c1ccccc1O	-	-	.	-	4.6µM
CN(c1ccccc1)S(=O)(=O)c1cccc(NC(=O)CSc2nnc(N)s2)c1	-	-	-	-	?
Cc1ccc(NS(=O)(=O)c2ccc(N3CCCC3=O)cc2)cc1C	-	.	.	.	15µM
C[C@]12CCC(=O)C=C1CCC1C2C(O)C[C@]2(C)C1CC[C@]2(O)C(=O)CO (stereo partly specified)	.	.	-	.	.
COc1ccc(NC(=O)Nc2ccc3c(c2)C(=O)N([C@H](C)CO)C[C@H](C)[C@@H](CN(C)S(=O)(=O)c2ccc(OC)cc2)O3)cc1	-	-	.	-	-
O=c1cc(N2CCN(c3ccccc3)CC2)[nH]c(=O)n1C1CCCCC1	?	-	-	-	-
COc1ccc(NC(=O)Nc2ccc(OC)cc2)cc1	-	-	-	-	?
CN(Cc1cccc(Cl)c1Cl)C(=O)c1cccc(S(=O)(=O)N2CCN(Cc3ccccc3)CC2)c1	-	-	.	-	13µM
COc1cc(/C=C2\SC(=S)N(NC(=O)c3ccccc3O)C2=O)ccc1O	?	-	.	-	-
SMILES	A549 viability	Nrf2 ARE act	Epigenetic reg	PINK1 modulator	Nrf2 inh
Cc1ccc(S(=O)(=O)CCC(=O)Nc2nc(-c3ccccn3)cs2)cc1	-	14µM	.	-	21µM
COc1ccc(-c2nc3ccccc3c(=O)n2Cc2ccccc2)cc1COc1ccc(NC(C)=O)cc1	-	.	.	.	-
Cc1ccc(S(=O)(=O)CCC(=O)Nc2nc(-c3cccnc3)cs2)cc1	-	-	.	-	-
Cc1ccc(NC(=O)c2cccc(S(=O)(=O)N3CCN(c4ccc(F)cc4)CC3)c2)nc1	-	-	.	-	23µM
Cc1cc(C)c2c(C)c(C(=O)N3CCC(c4nc5ccccc5s4)CC3)oc2c1	-	-	-	-	-
COc1cc(Nc2nc(SCc3cccc(Cl)c3)nc3ccccc23)cc(OC)c1	-	-	-	-	.
CC(C)[C@@H](CC(=O)N[C@@H]1CCCC[C@H]1C(=O)N[C@H](CC(=O)N[C@@H](CCC(=O)O)CC(=O)O)Cc1ccccc1)NC(=O)C[C@H](Cc1c[nH]c2ccccc12)NC(=O)[C@@H]1CNCC[C@H]1N	.	.	-	.	.
